According to the supplement of paper PMC6411743:
± gives the standard deviation of the averaged measurements. The full data set covers some 5,400 targets. This sample favours those with the largest changes.

Compound: Nc1nc2c(ncn2[C@@H]2O[C@H](COP(=O)(O)OP(=O)(O)OP(=O)(O)O)[C@@H](O)[C@H]2O)c(=O)[nH]1 [guanosine triphosphate]
Experiment: NP40-soluble protein abundance relative to vehicle (solubility fold change) (ratio); higher = more soluble protein in presence of GTP
How it was run: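 Jurkat crude lysate prepared with a Dounce homogeniser was treated at eight concentrations spanning 0.1 to 10 mM, 10 min at room temperature then 3 min at 37 °C. Solubilisation with 0.8% NP40 and benzonase and ultracentrifugation preceded TMT labelling of the supernatant for LC-MS/MS. Fold change against the detergent-processed vehicle was determined per replicate from vsn-normalised intensities, across three independent experiments.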

Sequence of UniProt P09564 (P09564 whole entry): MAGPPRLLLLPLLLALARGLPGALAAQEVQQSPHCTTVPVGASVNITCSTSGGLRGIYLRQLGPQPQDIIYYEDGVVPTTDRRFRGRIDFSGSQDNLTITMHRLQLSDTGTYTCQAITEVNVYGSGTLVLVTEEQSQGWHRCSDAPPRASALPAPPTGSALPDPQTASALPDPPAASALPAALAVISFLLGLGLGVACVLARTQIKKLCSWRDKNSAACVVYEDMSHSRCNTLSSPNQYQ
Sequence of UniProt P05114 (P05114 whole entry): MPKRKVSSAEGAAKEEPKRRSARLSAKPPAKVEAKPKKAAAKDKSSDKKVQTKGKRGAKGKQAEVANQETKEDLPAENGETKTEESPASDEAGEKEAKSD
Sequence of UniProt P51114 (P51114 whole entry): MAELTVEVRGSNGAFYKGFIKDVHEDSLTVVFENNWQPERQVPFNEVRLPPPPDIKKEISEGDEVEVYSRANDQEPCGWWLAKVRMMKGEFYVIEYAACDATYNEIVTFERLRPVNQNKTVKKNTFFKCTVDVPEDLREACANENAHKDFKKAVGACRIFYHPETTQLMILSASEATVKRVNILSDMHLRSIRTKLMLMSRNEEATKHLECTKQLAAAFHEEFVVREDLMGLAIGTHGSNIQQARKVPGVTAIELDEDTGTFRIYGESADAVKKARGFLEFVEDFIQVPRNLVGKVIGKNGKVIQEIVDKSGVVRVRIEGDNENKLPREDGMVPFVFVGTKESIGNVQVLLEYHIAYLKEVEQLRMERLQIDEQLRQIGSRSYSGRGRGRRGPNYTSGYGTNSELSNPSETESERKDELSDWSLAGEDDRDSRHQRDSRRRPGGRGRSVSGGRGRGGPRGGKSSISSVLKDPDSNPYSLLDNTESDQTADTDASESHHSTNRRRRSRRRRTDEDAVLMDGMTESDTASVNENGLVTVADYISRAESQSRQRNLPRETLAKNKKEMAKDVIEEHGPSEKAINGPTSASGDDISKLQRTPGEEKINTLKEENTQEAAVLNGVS
Sequence of UniProt Q9BRQ6 (Q9BRQ6 whole entry, one chain of several): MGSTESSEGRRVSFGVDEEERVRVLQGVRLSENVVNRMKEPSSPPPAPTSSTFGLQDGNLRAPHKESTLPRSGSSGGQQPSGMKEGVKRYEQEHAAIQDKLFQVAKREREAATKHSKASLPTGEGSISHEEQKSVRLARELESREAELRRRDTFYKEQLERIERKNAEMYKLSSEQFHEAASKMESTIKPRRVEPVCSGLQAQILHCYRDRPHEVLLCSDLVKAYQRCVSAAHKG
Sequence of UniProt P25705 (P25705 whole entry): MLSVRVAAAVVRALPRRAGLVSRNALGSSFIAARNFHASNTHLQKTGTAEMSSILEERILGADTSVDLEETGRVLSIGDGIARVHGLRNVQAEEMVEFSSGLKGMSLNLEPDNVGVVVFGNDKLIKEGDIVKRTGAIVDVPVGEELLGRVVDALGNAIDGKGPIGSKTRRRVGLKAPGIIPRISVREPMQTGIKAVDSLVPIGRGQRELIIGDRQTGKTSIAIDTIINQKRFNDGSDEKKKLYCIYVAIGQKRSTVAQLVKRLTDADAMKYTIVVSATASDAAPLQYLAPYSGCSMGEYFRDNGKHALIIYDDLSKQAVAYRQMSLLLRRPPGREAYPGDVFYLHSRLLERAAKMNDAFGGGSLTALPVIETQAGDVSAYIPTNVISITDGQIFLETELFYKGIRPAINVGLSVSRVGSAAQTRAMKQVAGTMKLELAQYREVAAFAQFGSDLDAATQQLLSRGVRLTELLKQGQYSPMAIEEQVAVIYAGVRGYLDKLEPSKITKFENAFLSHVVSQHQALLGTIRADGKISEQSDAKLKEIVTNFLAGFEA
Sequence of UniProt O43324 (O43324 whole entry): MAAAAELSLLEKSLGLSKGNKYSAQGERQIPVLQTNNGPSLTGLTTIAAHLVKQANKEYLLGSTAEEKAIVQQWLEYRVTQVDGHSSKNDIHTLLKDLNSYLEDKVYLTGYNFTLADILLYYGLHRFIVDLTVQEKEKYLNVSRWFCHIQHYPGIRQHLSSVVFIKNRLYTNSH
Sequence of UniProt O75554 (O75554 whole entry): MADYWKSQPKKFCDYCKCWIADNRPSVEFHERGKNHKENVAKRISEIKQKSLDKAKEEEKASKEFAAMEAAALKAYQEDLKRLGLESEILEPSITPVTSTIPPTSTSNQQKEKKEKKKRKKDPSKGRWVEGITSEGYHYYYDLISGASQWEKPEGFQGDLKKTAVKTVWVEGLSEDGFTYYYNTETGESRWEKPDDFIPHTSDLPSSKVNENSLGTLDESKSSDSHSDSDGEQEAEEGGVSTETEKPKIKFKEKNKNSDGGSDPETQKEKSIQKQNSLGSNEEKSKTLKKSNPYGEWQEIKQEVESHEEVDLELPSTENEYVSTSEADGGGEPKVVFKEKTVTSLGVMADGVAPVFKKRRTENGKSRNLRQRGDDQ
Sequence of UniProt P30622 (P30622 whole entry): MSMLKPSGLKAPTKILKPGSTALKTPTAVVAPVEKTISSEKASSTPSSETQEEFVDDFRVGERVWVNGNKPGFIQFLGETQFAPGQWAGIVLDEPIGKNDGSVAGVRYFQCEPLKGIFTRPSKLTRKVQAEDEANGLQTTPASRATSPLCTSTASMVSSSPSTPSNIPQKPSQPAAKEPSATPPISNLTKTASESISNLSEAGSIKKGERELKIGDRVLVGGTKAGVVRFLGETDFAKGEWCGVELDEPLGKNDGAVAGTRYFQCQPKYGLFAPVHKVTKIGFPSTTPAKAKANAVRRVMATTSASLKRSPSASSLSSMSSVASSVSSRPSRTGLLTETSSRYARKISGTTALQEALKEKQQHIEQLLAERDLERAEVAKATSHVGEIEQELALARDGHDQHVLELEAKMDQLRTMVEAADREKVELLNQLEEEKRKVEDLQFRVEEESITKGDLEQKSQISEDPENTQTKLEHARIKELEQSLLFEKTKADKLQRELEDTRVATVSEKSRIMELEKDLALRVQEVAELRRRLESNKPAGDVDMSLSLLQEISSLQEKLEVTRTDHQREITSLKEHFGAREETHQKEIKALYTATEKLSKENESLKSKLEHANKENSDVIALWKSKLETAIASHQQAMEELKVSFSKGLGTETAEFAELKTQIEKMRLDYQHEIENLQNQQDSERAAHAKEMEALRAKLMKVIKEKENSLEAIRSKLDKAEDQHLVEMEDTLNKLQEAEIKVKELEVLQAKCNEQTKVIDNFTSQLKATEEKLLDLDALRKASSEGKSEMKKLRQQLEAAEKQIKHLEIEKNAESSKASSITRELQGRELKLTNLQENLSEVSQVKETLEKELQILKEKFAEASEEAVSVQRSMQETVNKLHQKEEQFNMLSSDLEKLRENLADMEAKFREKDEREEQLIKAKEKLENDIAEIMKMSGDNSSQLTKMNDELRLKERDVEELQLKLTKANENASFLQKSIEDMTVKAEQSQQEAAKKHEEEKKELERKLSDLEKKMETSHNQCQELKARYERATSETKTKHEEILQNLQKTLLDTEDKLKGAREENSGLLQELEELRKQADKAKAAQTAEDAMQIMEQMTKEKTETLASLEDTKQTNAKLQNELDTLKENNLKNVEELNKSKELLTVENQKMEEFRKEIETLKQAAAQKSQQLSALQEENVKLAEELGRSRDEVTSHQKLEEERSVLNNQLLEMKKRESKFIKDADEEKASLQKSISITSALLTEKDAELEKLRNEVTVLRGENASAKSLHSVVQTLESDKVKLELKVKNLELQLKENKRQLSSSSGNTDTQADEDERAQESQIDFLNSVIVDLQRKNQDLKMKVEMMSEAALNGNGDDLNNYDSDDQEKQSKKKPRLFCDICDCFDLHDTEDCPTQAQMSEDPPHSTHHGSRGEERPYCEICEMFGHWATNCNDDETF
Sequence of UniProt Q9Y421 (Q9Y421 whole entry, one chain of several): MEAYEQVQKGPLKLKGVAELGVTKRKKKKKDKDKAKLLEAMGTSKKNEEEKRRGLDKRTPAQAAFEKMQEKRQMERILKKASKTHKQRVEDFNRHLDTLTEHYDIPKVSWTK
Sequence of UniProt O75828 (O75828 whole entry): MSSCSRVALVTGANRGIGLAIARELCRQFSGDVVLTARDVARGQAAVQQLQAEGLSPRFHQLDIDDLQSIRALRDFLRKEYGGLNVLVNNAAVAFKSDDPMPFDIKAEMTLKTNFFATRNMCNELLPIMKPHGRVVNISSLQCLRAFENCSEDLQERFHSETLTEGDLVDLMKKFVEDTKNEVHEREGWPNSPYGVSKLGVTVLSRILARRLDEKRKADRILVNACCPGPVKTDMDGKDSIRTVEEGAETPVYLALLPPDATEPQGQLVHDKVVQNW
Sequence of UniProt O60861 (O60861 whole entry): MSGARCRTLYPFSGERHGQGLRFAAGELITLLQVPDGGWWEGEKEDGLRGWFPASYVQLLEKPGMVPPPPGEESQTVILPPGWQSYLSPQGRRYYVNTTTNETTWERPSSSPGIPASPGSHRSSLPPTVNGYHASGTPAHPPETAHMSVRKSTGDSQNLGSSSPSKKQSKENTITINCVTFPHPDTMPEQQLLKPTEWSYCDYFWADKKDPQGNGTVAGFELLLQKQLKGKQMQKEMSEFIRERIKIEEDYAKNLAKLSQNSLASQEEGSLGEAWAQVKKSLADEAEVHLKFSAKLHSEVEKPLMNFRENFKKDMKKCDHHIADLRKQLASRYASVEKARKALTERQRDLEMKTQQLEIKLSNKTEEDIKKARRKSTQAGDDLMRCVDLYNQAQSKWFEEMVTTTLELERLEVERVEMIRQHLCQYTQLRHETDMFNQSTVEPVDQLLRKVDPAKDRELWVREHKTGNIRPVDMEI
Sequence of UniProt O43809 (O43809 whole entry): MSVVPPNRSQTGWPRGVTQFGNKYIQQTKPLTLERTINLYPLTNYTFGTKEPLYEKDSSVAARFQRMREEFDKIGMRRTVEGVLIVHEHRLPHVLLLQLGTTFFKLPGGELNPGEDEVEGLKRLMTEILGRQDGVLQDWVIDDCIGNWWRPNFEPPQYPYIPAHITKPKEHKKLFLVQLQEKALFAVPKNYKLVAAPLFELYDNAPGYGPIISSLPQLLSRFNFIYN

Target	NP40-soluble protein abundance (concentration: 0.1mM)	NP40-soluble protein abundance (concentration: 0.5mM)	NP40-soluble protein abundance (concentration: 1mM)	NP40-soluble protein abundance (concentration: 2mM)	NP40-soluble protein abundance (concentration: 4mM)	NP40-soluble protein abundance (concentration: 6mM)	NP40-soluble protein abundance (concentration: 8mM)	NP40-soluble protein abundance (concentration: 10mM)
UniProt P30622|P30622-1	0.996 ± 0.068	1 ± 0.086	1.01 ± 0.08	0.97 ± 0.11	0.953 ± 0.076	0.954 ± 0.069	1 ± 0.088	1.01 ± 0.11
P0C0S5|Q71UI9 (UniProt Q71UI9+P0C0S5)	0.898 ± 0.042	0.919 ± 0.033	1.11 ± 0.065	1.11 ± 0.06	1.12 ± 0.06	1.25 ± 0.094	1.25 ± 0.079	1.57 ± 0.18
MCM2 (UniProt P49736)	1.01 ± 0.052	1.07 ± 0.071	0.975 ± 0.074	0.985 ± 0.099	0.974 ± 0.1	0.983 ± 0.1	0.944 ± 0.083	0.929 ± 0.074
CBR3 (UniProt O75828)	1.15 ± 0.032	1.21 ± 0.11	1.11 ± 0.029	1.06 ± 0.082	1.04 ± 0.082	0.936 ± 0.091	1.08 ± 0.22	1.09 ± 0.11
P15531-2|P22392-2|Q32Q12 (UniProt Q32Q12+P22392+P15531)	0.983 ± 0.029	0.946 ± 0.049	0.903 ± 0.045	0.909 ± 0.068	0.9 ± 0.017	0.878 ± 0.04	0.822 ± 0.06	0.839 ± 0.025
UniProt O75170|O75170-2|O75170-3|O75170-4|O75170-5	1 ± 0.15	0.979 ± 0.059	1.03 ± 0.12	1 ± 0.043	0.973 ± 0.071	0.992 ± 0.056	0.963 ± 0.065	1.05 ± 0.075
UniProt P25705|P25705-2	0.981 ± 0.022	1.04 ± 0.057	0.998 ± 0.062	1.01 ± 0.087	0.986 ± 0.088	1.03 ± 0.11	1.01 ± 0.11	0.995 ± 0.098
UniProt P38159|P38159-2	1.02 ± 0.048	1.02 ± 0.027	1.18 ± 0.036	1.29 ± 0.043	1.47 ± 0.052	1.65 ± 0.1	1.8 ± 0.15	2.04 ± 0.32
J3QTA6|Q9BRQ6 (UniProt Q9BRQ6)	1 ± 0.084	1.01 ± 0.083	1.12 ± 0.14	1.15 ± 0.054	1.15 ± 0.09	1.16 ± 0.062	1.22 ± 0.12	1.26 ± 0.21
UniProt P06729	0.895 ± 0.023	0.902 ± 0.035	0.912 ± 0.02	0.88 ± 0.072	0.852 ± 0.038	0.89 ± 0.053	0.893 ± 0.036	0.903 ± 0.039
NUDT21 (UniProt O43809)	1.11 ± 0.12	1.39 ± 0.12	1.64 ± 0.21	1.86 ± 0.31	2.02 ± 0.39	2.04 ± 0.35	1.97 ± 0.25	2.07 ± 0.44
J3QT87|Q96SW2|Q96SW2-2 (UniProt Q96SW2)	1.07 ± 0.084	1.07 ± 0.1	0.979 ± 0.034	1.03 ± 0.12	1.05 ± 0.061	1.04 ± 0.1	0.946 ± 0.047	0.931 ± 0.039
EEF1E1 (UniProt O43324)	1.05 ± 0.28	0.987 ± 0.27	1.24 ± 0.41	1.43 ± 0.46	1.41 ± 0.44	1.39 ± 0.45	1.22 ± 0.39	1.31 ± 0.55
UniProt O95644|O95644-10|O95644-11|O95644-2|O95644-3|O95644-4|O95644-5|O95644-6|O95644-8	1.01 ± 0.2	1.07 ± 0.094	1.25 ± 0.18	1.37 ± 0.17	1.31 ± 0.29	1.34 ± 0.19	1.17 ± 0.053	1.34 ± 0.3
FXR1 (UniProt P51114)	1.13 ± 0.11	1.23 ± 0.075	1.31 ± 0.042	1.54 ± 0.07	1.885 ± 0.0094	2.02 ± 0.03	2.16 ± 0.091	2.28 ± 0.13
PYGB (UniProt P11216)	1.11 ± 0.12	1.19 ± 0.21	1.2 ± 0.28	1.45 ± 0.5	1.71 ± 0.63	1.78 ± 0.69	1.75 ± 0.61	1.79 ± 0.67
UniProt P50395|Q5SX86	0.966 ± 0.022	0.999 ± 0.023	0.916 ± 0.02	0.899 ± 0.0095	0.882 ± 0.012	0.89 ± 0.017	0.859 ± 0.04	0.829 ± 0.057
P39880-3|Q13948|Q13948-2|P39880 (UniProt Q13948+P39880)	0.948 ± 0.035	0.948 ± 0.058	1.01 ± 0.049	0.978 ± 0.063	1.01 ± 0.054	0.997 ± 0.052	1.03 ± 0.024	1.05 ± 0.063
HMGN4 (UniProt O00479)	1.08 ± 0.057	1.06 ± 0.12	1.02 ± 0.12	1.31 ± 0.04	1.83 ± 0.15	2.26 ± 0.16	1.51 ± 0.74	4.79 ± 0.19
HMGN1 (UniProt P05114)	1.26 ± 0.29	1.29 ± 0.33	1.39 ± 0.48	1.52 ± 0.48	1.34 ± 0.34	1.83 ± 0.67	1.66 ± 0.36	1.8 ± 0.33
UniProt P09564	1.03 ± 0.2	0.908 ± 0.048	1.09 ± 0.19	0.942 ± 0.15	1.02 ± 0.13	0.977 ± 0.15	1 ± 0.17	0.932 ± 0.14
UniProt O15111	1.03 ± 0.04	1.04 ± 0.07	0.963 ± 0.052	0.964 ± 0.081	0.961 ± 0.06	0.927 ± 0.061	0.891 ± 0.013	0.887 ± 0.024
UniProt P17812	1.04 ± 0.085	1.03 ± 0.089	0.924 ± 0.05	0.916 ± 0.096	0.904 ± 0.077	0.883 ± 0.076	0.864 ± 0.041	0.819 ± 0.086
UniProt O60861|O60861-1|O60861-4	1 ± 0.02	1.01 ± 0.071	1.01 ± 0.047	0.94 ± 0.063	0.935 ± 0.035	0.929 ± 0.04	0.978 ± 0.046	0.888 ± 0.06
URB1 (UniProt O60287)	1.07 ± 0.019	1.16 ± 0.061	1.21 ± 0.076	1.41 ± 0.097	1.79 ± 0.072	1.95 ± 0.13	2.18 ± 0.082	2.34 ± 0.033
NUDT2 (UniProt P50583)	0.93 ± 0.17	0.902 ± 0.14	0.884 ± 0.15	0.877 ± 0.15	1.8 ± 0.49	1.24 ± 0.23	1.48 ± 0.34	1.16 ± 0.26
K7EIY1|Q9Y421 (UniProt Q9Y421)	1.045 ± 0.0048	0.987 ± 0.15	1.07 ± 0.11	1.14 ± 0.14	1.25 ± 0.12	1.21 ± 0.2	1.24 ± 0.11	1.37 ± 0.088
UniProt O75554|O75554-2	1.01 ± 0.045	1.07 ± 0.1	1.08 ± 0.083	1.05 ± 0.12	1.04 ± 0.059	1.09 ± 0.12	1.12 ± 0.072	1.06 ± 0.034
